Screening results from PubChem.
FBW7 act = human FBW7 E3 ligase activation, primary screen; Q969H0; AlphaScreen FBW7–phospho-cyclin E peptide binding, activator screen; normalized activity (activation), % at 26.1 µM; hit rate 0.13% among 650,000; AID 1259310; in the data active means normalized activity above about 1.9%;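 further: purified mutant Fbw7 with reduced substrate affinity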
TEAD-YAP block = TEAD-YAP interaction inhibition; hit rate 1.4% among 640,000; inhibition, % at 9.12 µM; HEK-TIYL cells, TEAD-Gal4/YAP UAS-luciferase luminescence; in the data active means inhibition above about 32%;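 further: 0% = median of test compound wells and 100% = reference inhibitor wells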
GPR151 ag = human GPR151 activation | activation, % at 11.2 µM | hit rate 1% among 650,000 | Q8TDV0 | PathHunter beta-arrestin GPR151 cells, luminescence; in the data active means activation above about 4.9%;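 further: 0% = median of compound wells and 100% = cells with positive control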
Target sequence (Q8TDV0 whole entry, looked up): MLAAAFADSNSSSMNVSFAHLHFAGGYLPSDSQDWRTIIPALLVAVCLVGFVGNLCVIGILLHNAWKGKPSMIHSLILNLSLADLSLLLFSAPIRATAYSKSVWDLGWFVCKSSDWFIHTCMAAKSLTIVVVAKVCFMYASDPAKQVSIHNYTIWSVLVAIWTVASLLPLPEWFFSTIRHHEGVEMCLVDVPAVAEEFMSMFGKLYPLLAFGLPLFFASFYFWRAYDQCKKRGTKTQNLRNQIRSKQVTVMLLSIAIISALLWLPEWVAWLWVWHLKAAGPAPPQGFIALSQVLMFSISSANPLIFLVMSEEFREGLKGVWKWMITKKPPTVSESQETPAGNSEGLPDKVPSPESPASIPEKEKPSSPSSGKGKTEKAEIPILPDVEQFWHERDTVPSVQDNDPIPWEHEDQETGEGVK
MITF inh = inhibitors of human MITF; hit rate 0.91% among 650,000; AlphaScreen MITF homodimerization, bead proximity signal; O75030; inhibition, % at 2.6 µM; in the data active means inhibition above about 50%;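 further: 0% = vehicle wells with protein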
MITF confirm = confirmation of human MITF inhibitors. shares compounds with MITF inh. inhibition, % at 2.6 µM. AID 1259372. AlphaScreen MITF homodimerization, biotin/His-MITF beads. hit rate 16% among 4,700;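 active means inhibition above a cutoff derived from the DMSO control wells, cut at about 28% in these data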;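 further: 0% = MITF dimer wells with DMSO only; inhibitors lower the bead chemiluminescence by keeping MITF from dimerizing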
AS interf DR = counter-screen: compounds optically interfering with AlphaScreen; shares compounds with MITF inh; AlphaScreen optical interference counterscreen, cell-free; IC50, µM; hit rate 6% among 480; call rule not given here
AS interf ctr = optically interferes with AlphaScreen signal; shares compounds with MITF inh; LysRS AlphaScreen counterscreen, signal interference, triplicate; inhibition, % at 2.6 µM; hit rate 7.6% among 4,700;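 active means inhibition above a cutoff derived from the DMSO control wells, cut at about 30% in these data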
GPR151 confirm = confirmation of human GPR151 activators | shares compounds with GPR151 ag | GPR151 PathHunter beta-arrestin cells, luminescence, 90 min; % of EA-reagent control over plate median | activation, % at 11.2 µM | 6,700 tested, under 10 active | AID 1508609;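 active means mean percent activation across replicates above the confirmation screen cutoff of 4.91%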
GPR119 ag = GPR119 activation, counter-screen for GPR151 activators | GPR119 PathHunter beta-arrestin cells, luminescence, 90 min; 0 = compound-well median, 100 = enzyme-acceptor control | shares compounds with GPR151 ag | activation, % at 11.2 µM | hit rate 0.3% among 6,700;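 active means mean percent activation in the counterscreen above 29.09%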;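 further: counterscreen on off-target GPR119 to flag nonselective hits from the GPR151 activator screen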
Numbers without * were called inactive; / = no result given. Hits are enriched below; roughly 3.4% of the tested compounds scored in any of these assays.

SMILES	FBW7 act	TEAD-YAP block	GPR151 ag	MITF inh	MITF confirm	AS interf ctr	others
Cc1cc(OCC(=O)NCc2nc(-c3ccccc3)no2)ccc1Cl	0	-3	1	5	/	/
COc1cccc(CNCCC2CCC(=O)N2CCCN2CCCC2=O)c1 (centres undefined)	0	5	-1	-13	/	/
CC(=O)Nc1ccc(S(=O)(=O)N2CCN(CC3CC4C=CC3C4)CC2)cc1 (centres undefined)	0	-3	0	51*	-11	-3
c1cc2c(cc1CN1CCN(C3CCCCCC3)CC1)OCO2	1	1	0	65*	-2	4
O=C1CCCN1CCCNc1nc(NCCCN2CCCC2=O)c2ncn(-c3ccccc3)c2n1	0	-2	-1	-8	/	/
CCN1CCN(c2cc(C)c3cc(NC(=O)Cn4nc(C(F)(F)F)c(Br)c4C)ccc3n2)CC1	0	-1	0	-7	/	/
O=[N+]([O-])c1ccccc1OCCOCCn1cnc2ccccc21	0	-2	0	88*	12	11
Clc1cc2c(c3ncccc13)OCN(CCCN1CCOCC1)C2	0	27	5.2*	92*	102*	100*	GPR151 confirm=0;GPR119 ag=3
COc1cc(OC)c(CN2CCCC(O)C2)cc1Br (centres undefined)	2	5	-1	54*	33*	-4	AS interf DR=>6.5
COc1ccc(/C=C(\NC(=O)c2ccc(OC)cc2)C(=O)NC(C)C(=O)O)cc1 (centres undefined)	0	1	2	14	/	/
O=C(NC1CCS(=O)(=O)C1)c1ccccc1Br (centres undefined)	0	-5	1	51*	10	-6
O=C(Cn1cnc2c(-c3ccc(F)cc3)csc2c1=O)NCCc1ccccc1	0	7	0	-1	/	/
CCOC(=O)CNS(=O)(=O)c1ccc2[nH]cc(C(=O)O)c(=O)c2c1	0	2	1	52*	13	1
CC(NCC1(N2CCOCC2)CCCCC1)C(=O)N1CCc2ccccc21 (centres undefined)	0	-3	-2	53*	-1	7
O=C(COC(=O)c1cc(-c2ccco2)nc2ccccc12)NC1CC1	0	7	-2	51*	40*	-3	AS interf DR=>6.9
CCN1CCN(CCOc2cccc(Oc3ccccc3)c2)CC1	0	0	1	74*	7	11
CN1CCCN(Cc2cccc3ccccc23)CC1	0	-6	-1	52*	21	15
CCCCCCC(=O)Oc1ccc2cc(OC(=O)CCCCCC)ccc2c1	0	-2	0	1	/	/
O=C1CCC/C(=N\NC(=O)C2COc3ccccc3O2)C1 (centres undefined)	0	8	0	9	/	/
COCCCNCCOc1c(C)cccc1C(C)(C)C	0	-14	-1	81*	13	10
O=C(Cn1ncc2ccccc21)NCc1cccc(Br)c1	0	-42	-1	-10	/	/
N#CC1=C(N)Oc2c(ccc3ccccc23)C1c1ccc([N+](=O)[O-])cc1 (centres undefined)	0	1	0	-10	/	/
COc1ccc(S(=O)(=O)N2CCC(N3CCN(c4ccccc4OC)CC3)CC2)cc1	1	1	-1	89*	3	13
Clc1cccc(-n2ncc3c(NC4CC4)ncnc32)c1	0	-32	-1	-3	/	/
CC(=O)N(C)c1ccc(OCC(O)CN2CCN(C)CC2)cc1 (centres undefined)	0	-3	-2	60*	14	18
SMILES	FBW7 act	TEAD-YAP block	GPR151 ag	MITF inh	MITF confirm	AS interf ctr	others
CCNCc1cc(Br)ccc1OC	0	9	1	14	/	/
CC(C)c1ccc2nc(SCC(=O)NCC3CCCO3)c(C#N)cc2c1 (centres undefined)	0	9	0	66*	11	19
CCC(=O)Nc1nnc(-c2ccc3c(c2)CCCC3)o1	0	-42	-3	3	/	/
CCCN(CC1CC1)C1CCC(=O)N(Cc2cccc(OC)c2)CC1 (centres undefined)	0	-21	2	-16	/	/
CN(C)c1ccc(NC(=O)CSc2ncccc2C(=O)O)cc1	0	32	1	64*	75*	22	AS interf DR=>6.5
Cc1c(C#N)c(O)n(CCCO)c(=O)c1N=Nc1c(C)n(C)n(-c2ccccc2)c1=O	-1	15	1	84*	23	100*
COc1ccccc1N1CCN(C2CCN(C3CCCCC3)CC2)CC1	0	-2	-1	69*	-8	-2
COC(=O)c1ccc(NC(=O)CN2CCN(C(=O)c3ccco3)CC2)cc1	0	24	-1	2	/	/
CCOC(=O)N1CC(=O)Nc2ccccc2S1(=O)=O	1	1	11*	66*	17	17	GPR151 confirm=0;GPR119 ag=10
Fc1ccccc1-c1cc(NCCCn2ccnc2)nc(-c2ccncc2)n1	-1	3	7.5*	62*	34*	41*	GPR151 confirm=-1;GPR119 ag=-7
Cc1ccn2c(NCC3CCCO3)c(-c3ccc(O)cc3O)nc2c1 (centres undefined)	0	-3	-1	89*	84*	6	AS interf DR=>6.5
COc1ccc2c(c1)[C@@H]1C=CC[C@@H]1[C@H](c1ccc(C(=O)O)cc1)N2	0	-6	-1	24	/	/
O=S(=O)(c1ccc2c(c1)OCCO2)N1CCN(c2cc(N3CCCC3)ncn2)CC1	0	-13	3	80*	8	19
Cc1cc2oc3c(c(=O)c2cc1C)C(c1cccnc1)N(CCCN(C)C)C3=O (centres undefined)	0	-4	-1	83*	-7	-4
Cc1ccc(NC(=O)C2(N(Cc3ccccc3)C(=O)Cc3nc(N)n[nH]3)CCCCC2)cc1	0	9	1	58*	100*	100*
C=CCn1c(SCC(=O)Nc2cccc([N+](=O)[O-])c2)nnc1-c1ccccc1O	0	31	1	-8	/	/
CCOc1ncccc1C(=O)OCC(=O)Nc1oc(-c2ccco2)c(-c2ccco2)c1C#N	0	2	-1	71*	72*	5	AS interf DR=>6.4
Cc1cc(-c2cn3c4c(nnc3n2)CCCC4)ccc1NC(=O)CN1CCNC1=O	0	-10	0	9	/	/
CC(=O)Nc1ccc(NC(=O)C2CC=CCC2C(=O)O)cc1 (centres undefined)	0	1	-1	-5	/	/
CC1(C)CC(=O)C2=C(C1)N(c1ccc(Cl)cc1)C(N)=C(C#N)C2c1ccc(C(C)(C)C)s1 (centres undefined)	0	8	-2	12	/	/
COCCn1c(C)cc(C2=NNC(=Nc3cccc(C)c3)SC2)c1C	0	25	1	13	/	/
Brc1ccc(C2N(c3ccccc3)CCN2c2ccccc2)s1	0	-17	0	0	/	/
